Many of the other results were omitted from the sample, so hits are more common in it than they were.
mHTT-CaM PPI inh: mHTT-calmodulin interaction abrogation | AlphaScreen His-mHTT/GST-CaM binding, luminescence | AID 1671202 | P42858 | inhibition, % at 15 µM | hit rate 3.6% among 190,000
Pf apPOL inh: Pf-apPOL DNA polymerase inhibition | Recombinant Pf-apPOL, molecular beacon fluorescence, 1.5 h | inhibition, % at 10 µM | hit rate 0.25% among 210,000 | AID 1794808
Each line names hits and unclear results; the compound was inactive in the other large screens; ! = repeats disagree. Rule as the data show it: active = inhibition above about 50%; inactive = the rest.

Cc1nn(C(=O)COc2ccccc2)c(C)c1Sc1ccc([N+](=O)[O-])cc1	none
CCOc1ccc(-c2[nH]nc3c2C(c2cn[nH]c2-c2ccc(F)cc2)C(C#N)=C(N)O3)cc1 (configuration not stated)	none
COc1ccc(-c2ccc3nc(C(=O)NCc4cccnc4)cn3c2)cc1	mHTT-CaM PPI inh 59
N#CC1=C(N)SC(N)=C(C#N)C1c1ccc(O)cc1	none
COc1ccc(C(=O)Nc2ccc(O)c(-c3nc4ccccc4o3)c2)cc1[N+](=O)[O-]	none
Cn1c2ccc([N+](=O)[O-])cc2c2nc3ccccc3nc21	none
Cc1ccc2nc(-c3ccc(C)o3)c(NC(=O)C3CCCCC3)n2c1	mHTT-CaM PPI inh 55.7
c1csc(-c2cc3ccccc3[nH]2)c1	none (no result: mHTT-CaM PPI inh)
O=C(c1ccc(Cn2c(=O)[nH]c3ccccc3c2=O)cc1)N1CCc2ccccc2C1	mHTT-CaM PPI inh 60
C[C@@H](c1ccccc1)N1C[C@@H](COCc2ccccc2)Oc2cc(N3CCC[C@H]3C(N)=O)ccc2S1(=O)=O	none
CC(C)NC(=O)N1CCCC(C)(C(=O)NCc2ccc(F)cc2)C1 (configuration not stated)	none
CC(=O)c1ccc(-c2c([C@H]3[C@@H]4C=CCC[C@@]4(C)C(=O)N3Cc3ccccc3)ccc3ccccc23)cc1	mHTT-CaM PPI inh 101
CCC(=O)N1CCc2cc(N3CC(C(=O)NCC4CC4)CC3=O)ccc21 (configuration not stated)	none
O=C(Nc1ccc2c(N3CCCCC3)ncnc2c1)C1CCCO1 (configuration not stated)	none
CC(C)n1cc(C2=CCN(C(=O)Nc3ccc(F)cc3F)CC2)c2cccnc21	none
COc1ccc(-c2cc(-c3cc(C)ccc3O)[nH]n2)cc1	mHTT-CaM PPI inh 70
COc1cc(CN2CCc3nc(Nc4ccccc4F)ncc3C2)ccc1OC(C)C	none
CCCc1cc(=O)n(-c2ccc([N+](=O)[O-])cc2)[nH]1	mHTT-CaM PPI inh 52
CCN1CCc2c(sc(NC(=O)c3ccnn3C)c2C(N)=O)C1	none
Nc1cc(=O)[nH]c(SCC(=O)Nc2ccc(Cl)cc2)n1	none
O=C(/C=C/c1ccc2c(c1)OCO2)Nc1c2c(nn1-c1ccc(Cl)cc1)CSC2	none
COc1ccccc1CNS(=O)(=O)c1ccc2[nH]c3c(c2c1)CCCCC3	mHTT-CaM PPI inh 98
O=C(Nc1c2c(nn1-c1ccc([N+](=O)[O-])cc1)CSC2)c1ccc(F)cc1	Pf apPOL inh 58
O=C(CN1CCC(c2nc(-c3ccccc3Cl)no2)CC1)NCc1ccc(F)cc1	none
O=C(O)c1ccc(N2C(=O)CSC2c2ccccc2C(F)(F)F)cc1 (configuration not stated)	none
CCCCC[C@@H](C)N1C[C@@H](COCc2ccccc2)Oc2cc(N3CC[C@@H](O)C3)ccc2S1(=O)=O	mHTT-CaM PPI inh 99.2
Cc1ccc(S(=O)(=O)N(C)c2ccc(N)cc2)cc1	none
CNC(=O)c1nc(-c2ccc(C)cc2)n2c1CCCCC2	none
CC(C)n1cc2cc(C(=O)N3CCN(Cc4ccccc4F)CC3)sc2c1	mHTT-CaM PPI inh 60
O=C(Nc1ccc2c(c1)CCCN2C(=O)C1CC1)c1cc(Br)ccc1Cl	none
O=S(=O)(Nc1ccc(F)cc1Cl)c1c[nH]c2ncccc12	none
O=C(c1ccc(Cl)c(Cl)c1)N1CCC(=O)N([C@H](COCc2ccc(Cl)cc2)Cc2ccccc2)CC1	mHTT-CaM PPI inh 100
O=C(CC(=O)c1ccccn1)c1ccccn1	none (no result: mHTT-CaM PPI inh)
O=C(Nc1ccc([N+](=O)[O-])cc1)N1CCN(c2ccccn2)CC1	none
CC(C)Oc1ccc(C(=O)Nc2nnc(-c3ccc(F)cc3)s2)cc1	none
CC(C)NC(=O)c1ccccc1NC(=O)CN(c1ccccc1F)S(=O)(=O)c1ccccc1	Pf apPOL inh 92
CCN1CCC2(CC1)N=C(c1ccc(F)cc1)CC(c1cc(Cl)ccc1O)N2 (configuration not stated)	none
O=C(NC1CCCCC1)C1c2ccccc2C(=O)N1C1CC1 (configuration not stated)	none
CC(Nc1ccc(Cl)cc1N)c1ccccc1 (configuration not stated)	mHTT-CaM PPI inh 98
COc1ccc(-c2nc3ccccn3c2NC(=O)C2CCCCC2)cc1OC	mHTT-CaM PPI inh 59
CC1(C(=O)NCc2cccc(F)c2)CCCN(C(=O)Cc2ccc(F)cc2)C1 (configuration not stated)	none
O=C(Nc1cccc(-c2nc3ccccc3o2)c1)c1ccccc1I	none
COc1cccc(C2C3=C(Nc4ncnn42)c2ccccc2OC3c2ccccc2Cl)c1 (configuration not stated)	mHTT-CaM PPI inh 58
CC(=O)N1CCc2nc3cc(-c4ccccc4Cl)[nH]n3c(=O)c2C1	none
Cc1ccc(-n2ccnc(NC(=O)c3ccccn3)c2=O)cc1C	mHTT-CaM PPI inh 89
COc1ccc(NC(=O)c2ccc(-c3cccc(Cl)c3)o2)cc1OC	none
Cc1cc(S(=O)(=O)N2CCN(c3ccc(F)cc3)CC2)ccc1F	none
CCOc1ccc(NC(=O)N2CCCC2c2cc(CC)no2)cc1 (configuration not stated)	none
Cc1cc(Cl)cc2c3c([nH]c12)CCC(NC(=O)CC1CC1)C3 (configuration not stated)	mHTT-CaM PPI inh 90
COc1ccc(CNC(=O)c2cc(-c3cccnc3)nc3ccccc23)cc1	mHTT-CaM PPI inh 70.0
COc1ccc(C=C2Oc3cc(OC(C)=O)ccc3C2=O)cc1OC	none
CC(=O)N(CCC1(Cc2ccccc2)CCOC(C)(C)C1)Cc1ccccc1 (configuration not stated)	mHTT-CaM PPI inh 55.8
COc1ccccc1Nc1ncc2c(n1)CCN(Cc1ccc(OC(C)C)c(OC)c1)C2	none
CC(C)(C)C(=O)Nc1cnc(N2CCCCCC2)nc1	none
CCCCC(=O)Nc1ccc(C)cc1Br	none
CC1=NN(C(=O)c2ccccc2Cl)C(O)(c2ccc(Cl)cc2)C1 (configuration not stated)	none
Cc1noc(CNC(=O)C2CCN(C(=O)c3cc(C)on3)CC2)n1	none
O=C(NCc1ccccc1)N1CCC2(CC1)Nc1ccccc1-n1cccc12	mHTT-CaM PPI inh 71
CCNC(=O)c1cncc(-c2ccc(F)cc2F)c1	none
O=C(Nc1ccc(N2CCCCC2)cc1)c1ccccc1[N+](=O)[O-]	none
Cc1ccc(CN2C(=O)NC3(CCN(C(=O)COc4cccc(C)c4)CC3)C2=O)cc1	none
COCCn1cc2c3c(cccc31)CN(C(=O)COc1cccc(C)c1)CC2	none
COc1ccc(-c2c(C)[nH]n3c(=O)cc(-c4ccc([N+](=O)[O-])cc4)nc23)cc1	mHTT-CaM PPI inh 53
COc1cc(/C=C2/C(=O)N(c3ccc(Cl)c(Cl)c3)N=C2C)cc(OC)c1OC	none
Cc1nc(C2CCN(Cc3cccs3)CC2)n[nH]1	none
COc1ccc2c(C)nc(Nc3nc4ccccc4c(=O)[nH]3)nc2c1	none
COc1ccccc1C1CC(c2ccc(Cl)c(Cl)c2)Nc2nc(N)nn21 (configuration not stated)	mHTT-CaM PPI inh 99
COc1ccc(OC)c(S(=O)(=O)N2CCC(c3noc(-c4ccc(F)cc4)n3)CC2)c1	none
CCCCN1C(=O)C(C)(C(=O)Nc2ccccc2C)Oc2cccnc21 (configuration not stated)	none
COCCNC(=O)c1ccc2nc(-c3ccco3)c(-c3ccco3)nc2c1	mHTT-CaM PPI inh 59
O=C1CC(c2ccccc2)CC2=C1C(c1ccc(Cl)cc1)C1=C(N2)c2ccccc2C1=O (configuration not stated)	none
O=C1N=C(N2CCOCC2)S/C1=C\c1ccccc1	none
